The results in this text go back to PubChem BioAssay AID717 (Columbia University Molecular Screening Center, 2007).

The whole screen tested about 91,000 compounds, of which about 40 (0.04%) were called active. These entries were drawn from the full list. Values without a mark were called inactive. Rule as the data show it: active = activation above about 37%; inactive = the rest.

The target in this assay is Bifunctional epoxide hydrolase 2 (Homo sapiens) (UniProt P34913). The experiment in a line: soluble epoxide hydrolase activators, primary screen, biochemical, human sEH (AID 717). As to conditions: purified human sEH enzymatic activity, activator screen; at 2 µM; hits give high values.
Chain of Bifunctional epoxide hydrolase 2 (Homo sapiens) (P34913 whole entry, looked up): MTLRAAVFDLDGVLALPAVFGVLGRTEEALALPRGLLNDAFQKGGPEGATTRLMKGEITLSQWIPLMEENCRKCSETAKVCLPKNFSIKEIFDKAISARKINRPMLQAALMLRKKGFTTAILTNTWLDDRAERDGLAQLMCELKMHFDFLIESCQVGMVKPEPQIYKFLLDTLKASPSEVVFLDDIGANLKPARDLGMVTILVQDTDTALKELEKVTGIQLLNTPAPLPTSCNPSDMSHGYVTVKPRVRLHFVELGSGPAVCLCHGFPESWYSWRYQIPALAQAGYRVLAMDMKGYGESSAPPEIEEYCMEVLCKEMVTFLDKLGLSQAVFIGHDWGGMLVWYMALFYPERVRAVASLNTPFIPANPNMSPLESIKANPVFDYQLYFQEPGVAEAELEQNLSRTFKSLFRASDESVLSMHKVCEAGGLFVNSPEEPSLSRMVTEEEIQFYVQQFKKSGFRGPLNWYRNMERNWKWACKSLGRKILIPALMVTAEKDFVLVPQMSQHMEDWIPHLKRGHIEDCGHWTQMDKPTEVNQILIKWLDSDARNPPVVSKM
In the case of `CCC(=O)NC(NCC1CCCO1)C(Cl)(Cl)Cl` (centres undefined), the activation is 2.5%.
The result for `O=C(CCc1ccc(S(=O)(=O)N2CCOCC2)cc1)Nc1ccc2ccccc2c1` reads -20.5%; that for `O=C(CCCOc1ccccc1)NCc1ccco1`, -2.8%.
Turning to `COc1ccc(C(=O)N2CCc3cc(OC)c(OC)cc3C2c2cccc([N+](=O)[O-])c2)cc1` (centres undefined), the activation is 2.1%.
The result for `Cc1cc(-c2cccs2)nc(-n2cccc2)n1` reads -0.3%; that for `CCN(CC)CCNc1ccc(Cl)cc1[N+](=O)[O-]`, -8.3%.
The result for `Cc1ccccc1NC(=O)C(C)c1ccc(-c2ccccc2)c(F)c1` (centres undefined) reads -9.7%; that for `CCOc1ccc(Nc2nc(Cc3nnc(SCC(=O)NC4CCCC4)n3C)cs2)cc1`, -12.4%; that for `C=CCn1c(Cn2nnc3ccccc32)nnc1SCC(=O)N/N=C/c1cc(Br)cc(OC)c1O`, -14.1%.
The result for `CC12c3ccccc3C(c3ccccc31)C1C(=O)N(Cc3cccnc3)C(=O)C12` (centres undefined) reads -9.7%; that for `CNS(=O)(=O)c1cnccc1N1CCN(c2cccc(C)c2)CC1`, -13.7%; that for `COc1ccc(Cl)cc1NC(=O)CN(C)C(=O)CNC(=O)C12CC3CC(CC(C3)C1)C2`, -13.2%.
Consider `Cc1ccccc1C(=O)N1CCC(C(=O)Nc2ccc(S(=O)(=O)N(C)C(C)C)cc2)CC1`, for which the activation was -83.3%.
For `Nc1c(-c2ccc(F)cc2)cnc2ncnn12`, the activation was -1.1%.
The result for `COC(=O)c1ccc(C(=O)OC)c(NC(=S)N2CCCCC2)c1` reads 1.5%; that for `O=C(CSc1nc2ccccc2o1)N1c2ccccc2Sc2ccc(Cl)cc21`, 6.7%; that for `Cc1ccccc1OCc1nnc(SCC(=O)N2c3ccccc3Sc3ccc(Cl)cc32)o1`, 1%.
The result for `COc1ccc(CCNC(=O)COC(=O)c2ccc[nH]c2=O)cc1` reads 3.2%.
The result for `CC1CC(C)CN(C/C=C/c2ccccc2[N+](=O)[O-])C1` (centres undefined) reads -2.6%; that for `O=C(CSCc1ccc([N+](=O)[O-])cc1)NCCSCc1ccccc1`, -17.4%.
As to `O=C1c2ccccc2C(=O)c2c1cccc2N1CCN(Cc2ccccc2)CC1`, the activation was 33.6%.
On to `O=S(=O)(c1ccc(F)cc1)n1ccc(-c2cnc(-c3ccccc3)s2)n1`, for which the activation is 8.1%.
The result for `O=c1[nH]n(-c2cccc(Cl)c2)c2ncccc12` reads 0.8%.
`CC(=O)Nc1ccccc1C(=O)C(=O)Nc1ccc(F)cc1`: the activation is 21.4%.
The result for `Cc1noc(C)c1C(=O)N(CC(=O)NC1CCCC1)Cc1ccccc1F` reads 5.6%; that for `COc1cccc(NC(=O)C2c3cc(OC)c(OC)cc3C(=O)N(C)C2c2cccnc2)c1` (centres undefined), 4.9%.
The result for `Cc1cccc(-n2cnc(C(=O)Nc3cccnc3)c2)n1` reads 7.2%; that for `CC(C)C(NS(=O)(=O)c1cccs1)C(=O)Nc1nc(C(C)(C)C)cs1` (centres undefined), -6%.
The result for `c1ccc2c(C[n+]3csc4ccccc43)cccc2c1` reads 12.2%; that for `c1ccc(-c2ccnc3nc(-n4cccc4)nn23)cc1`, 3.1%; that for `COc1cccc(/C=N/NC(=O)C(=O)N2CCCC2)c1`, 7.2%.
With `CC(C)CC(=O)N1CCC(O)(CS(=O)(=O)Cc2ccccc2)CC1`, the activation was 0.4%.
Turning to `NC(=O)COc1ccc(/C=N/NC(=O)C2CCCN2S(=O)(=O)c2ccc(Cl)cc2)cc1` (centres undefined), the activation is -1.2%.
Turning to `O=C(O)COc1ccc(-c2nccc(-c3cccs3)n2)cc1`, the activation was -9.3%.
The result for `O=C(CSc1ncnc2c1cnn2CCc1ccccc1)Nc1ccc(F)cc1` reads -20.6%; that for `CN(C)/C=C(\C#N)C(=O)c1cccnc1Oc1ccc(F)cc1F`, -10.7%.
The result for `Cc1ccc2c(c1)-c1c(ssc1=S)C(C)(C)N2C(=O)CN1C(=O)c2ccccc2C1=O` reads 25.4%; that for `Cn1nc([N+](=O)[O-])nc1Sc1ccc(C(C)(C)C)cc1`, -5.2%; that for `Cc1sc(NC(=S)NC(=O)c2cccs2)nc1-c1ccc(CC(C)C)cc1`, 17.5%.
The result for `Cc1ccc(C)c(NC(=O)C2Cc3ccccc3CN2C(=O)OCc2ccccc2)c1` (centres undefined) reads 7.9%; that for `COC(=O)c1c(-c2cccs2)csc1NC(=O)CSc1ncnc2sc(C)c(C)c12`, -7%.
Turning to `Cc1cc([N+](=O)[O-])ccc1NCc1cccc([N+](=O)[O-])c1`, the activation was 2.8%.
As for `O=S(=O)(/N=C(/Nc1ccccn1)c1ccccc1)c1ccc(Cl)cc1`, the activation is -19.7%.
The result for `N/C(=N\OC(=O)c1cc(-c2ccccc2)nc2ccccc12)c1ccncc1` reads 3%; that for `Cc1cc2cc3c(N)[nH]nc3nc2cc1C`, -5.4%; that for `O=C(/C=C/c1cccs1)c1cc(Cl)ccc1OC(=O)N1CCOCC1`, 7.4%.
The result for `O=C(O)c1ccccc1NC(=S)NC(NC(=O)c1ccccc1[N+](=O)[O-])C(Cl)(Cl)Cl` (centres undefined) reads -9.3%.
The result for `Cc1c(Br)c([N+](=O)[O-])nn1C(C)C(=O)Nc1nccs1` (centres undefined) reads 6.6%; that for `CN(C)/C=C/C(=O)c1ccccc1F`, -11.3%; that for `COC(=O)CN(C(=S)Nc1ccc(Cl)cc1)C1CC(=O)N(c2ccc(OC)cc2)C1=O` (centres undefined), -11.8%.
Regarding `Cc1ccc(-c2nnc(C)c(N3CC(C)OC(C)C3)n2)cc1` (centres undefined), the activation was -0.3%.
The result for `COc1ccc(-c2c(C(C)=O)c(C)nc3sc4c(=O)n(-c5ccc(C)cc5)nnc4c23)cc1` reads -1.9%.
On to `O=C(ON=C1CCN(S(=O)(=O)c2ccccc2)CC1)c1ccc(Cl)cc1`, for which the activation is 0.1%.
The result for `N#C/C(=C(/O)Cc1cccc2ccccc12)c1nc2ccccc2s1` reads 13.6%; that for `NS(=O)(=O)c1ccc(Nc2nc(-c3ccccc3)cs2)cc1`, -4.9%.
Turning to `CS(=O)(=O)N(CC(=O)Nc1ccc(F)cc1F)c1cccc([N+](=O)[O-])c1`, the activation was -2.8%.
The result for `O=C(Nc1cc(C(F)(F)F)ccc1Cl)c1cc2nc3c(c(C(F)(F)F)n2n1)CCCC3` reads -7.1%; that for `COc1ccc(/C=C2\CCCC3C2=NN(C(=O)c2scnc2C)C3c2ccc(OC)cc2)cc1` (centres undefined), 12.7%.
The result for `O=C(c1ccccc1)C(Cn1cncn1)C(Sc1ccccc1)c1ccccc1` (centres undefined) reads 3.9%.
